{
  "source": "paper PMC7819943",
  "about": "“Rice protein-binding microarrays: a tool to detect cis-acting elements near promoter regions in rice”",
  "note": "In all, about 39,000 sequences were measured (“fluorescence intensity (a.u.)”: median about 4,300, highest 2% from about 39,000 on). The list comes from a sample in which the highest values are over-represented; it also holds similar and randomly drawn sequences.",
  "data": [
    {"target": "T1, OsSMF1 (Oryza sativa, UniProt Q6ZLB0 1-436)", "T1 sequence": "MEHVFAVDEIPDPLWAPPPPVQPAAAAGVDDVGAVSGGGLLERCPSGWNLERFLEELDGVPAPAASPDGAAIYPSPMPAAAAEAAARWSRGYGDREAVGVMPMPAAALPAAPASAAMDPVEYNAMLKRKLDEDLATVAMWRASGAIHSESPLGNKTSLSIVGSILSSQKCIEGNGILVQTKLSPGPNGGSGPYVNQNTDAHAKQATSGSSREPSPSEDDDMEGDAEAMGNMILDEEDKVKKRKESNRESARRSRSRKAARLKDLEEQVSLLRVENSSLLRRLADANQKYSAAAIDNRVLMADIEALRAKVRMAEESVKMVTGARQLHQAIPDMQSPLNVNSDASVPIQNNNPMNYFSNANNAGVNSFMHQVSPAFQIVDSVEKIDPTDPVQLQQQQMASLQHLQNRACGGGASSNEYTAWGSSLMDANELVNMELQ", "assay": "protein-binding microarray (RPBM); PBS, 2% BSA, 51.3 ng/ul salmon testes DNA, 50 uM zinc acetate, 200 nM TF, 25 C, 1 h; high values mean tight binding", "settings": "protein: recombinant; tags: N-terminal polyhistidine and DsRed monomer fusion (pET32a); chain copies: 2; label: CyDye5-dUTP incorporated in the synthesized complementary strand; 3' TTTTT single-stranded linker to array surface; dsDNA, one strand shown", "in_short": "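The binding signal is fluorescence intensity per array feature (arbitrary units). Readings came from an Axon 4000B scanner after a washed, 2% BSA-blocked, double-stranded custom Agilent array had been incubated for 1 h at 25 °C with 200 nM protein and 50 µM zinc acetate. The protein was a Ni–NTA-purified transcription factor fused N-terminally to polyhistidine and DsRed, expressed in E. coli BL21-CodonPlus.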", "values": [
      {"sequence": "ATTTCCAGTAAAAGTGGCATTGTTCAGACTTCAGTCATTACGGAGTCACCTAGTGCAG", "binding signal": "3530 fluorescence intensity (a.u.)"},
      {"sequence": "CGCAGCACGCACGCACGCAGACACGCCCACGCGTTGCGGCCGGAGTCACCTAGTGCAG", "binding signal": "3550 fluorescence intensity (a.u.)"},
      {"sequence": "TCAATCATGAGGACATGGTAATATATTGCTTGTGTTGCTTCGGAGTCACCTAGTGCAG", "binding signal": "3550 fluorescence intensity (a.u.)"},
      {"sequence": "TAATCCAGTACTACTTGCTGTGACAGTGTGATGTGCTTGTCGGAGTCACCTAGTGCAG", "binding signal": "3540 fluorescence intensity (a.u.)"},
      {"sequence": "GTATTGATGTTCTTACCATAAAAGTAACTCCATGAAAGAACGGAGTCACCTAGTGCAG", "binding signal": "41100 fluorescence intensity (a.u.)"},
      {"sequence": "AGCAAATATTTACTGTAGTACTACACTGTCAAATCATGTACGGAGTCACCTAGTGCAG", "binding signal": "3610 fluorescence intensity (a.u.)"},
      {"sequence": "CTTCGGCCTTAGCTCCAAATCCGATGTAAATTTACCAAATCGGAGTCACCTAGTGCAG", "binding signal": "61700 fluorescence intensity (a.u.)"},
      {"sequence": "AAGAGATGGGGATTAAACCAATTGGGCCGAAAGATATGTCCGGAGTCACCTAGTGCAG", "binding signal": "41200 fluorescence intensity (a.u.)"},
      {"sequence": "TCCAGTTTCGCGTAGCTGCGTGACAGTTCAATTGAACTCTCGGAGTCACCTAGTGCAG", "binding signal": "3200 fluorescence intensity (a.u.)"},
      {"sequence": "TACCTCTTCAGTACAGCTGCAGCTGCTGACTGCTCACTACCGGAGTCACCTAGTGCAG", "binding signal": "4340 fluorescence intensity (a.u.)"},
      {"sequence": "AATCGATTCTCCACTACTCTCTCGTCATTGTTCCCATGTTCGGAGTCACCTAGTGCAG", "binding signal": "3270 fluorescence intensity (a.u.)"},
      {"sequence": "GCGGTAGCCAAGCCTGCCACGTCAGCTCTCGCGCAACGTCCGGAGTCACCTAGTGCAG", "binding signal": "34600 fluorescence intensity (a.u.)"},
      {"sequence": "AGCCGCGGTCACGCACGCCACGCGTTCGATCGATCGATCACGGAGTCACCTAGTGCAG", "binding signal": "4120 fluorescence intensity (a.u.)"},
      {"sequence": "CCCGTGACGTGTCGGCATCGGAGGGCCCCTCGTCGGGGTCCGGAGTCACCTAGTGCAG", "binding signal": "10200 fluorescence intensity (a.u.)"},
      {"sequence": "CAACACCCGTCCGCCAGAGAAGACCATCGTGACGCCACTCCGGAGTCACCTAGTGCAG", "binding signal": "4880 fluorescence intensity (a.u.)"},
      {"sequence": "GGTCAAGAGCGCATCCAGCATGTCGTCGTGTACCTGACCGCGGAGTCACCTAGTGCAG", "binding signal": "3720 fluorescence intensity (a.u.)"},
      {"sequence": "TCCTCCCACGCTTCTTCTTCTTCTTCTTCTTCCCTTTCCCCGGAGTCACCTAGTGCAG", "binding signal": "9800 fluorescence intensity (a.u.)"},
      {"sequence": "CTCCGATACGTATCCCGTACGTATCGCTATTTACTTCGATCGGAGTCACCTAGTGCAG", "binding signal": "4930 fluorescence intensity (a.u.)"},
      {"sequence": "AACCAACGGTCGCTGTTACGCCACGTCACCTCACCGACGCCGGAGTCACCTAGTGCAG", "binding signal": "39200 fluorescence intensity (a.u.)"},
      {"sequence": "AAAGTCATGTCATCACGTATATATCACGTATACATATATACGGAGTCACCTAGTGCAG", "binding signal": "4080 fluorescence intensity (a.u.)"},
      {"sequence": "CATGTCGACATGTTCACAAGCGGTACCAAGAGTCAAGACACGGAGTCACCTAGTGCAG", "binding signal": "45800 fluorescence intensity (a.u.)"},
      {"sequence": "GAGCGCGAGCTGCTCTCCTCTCCTCCCGCCCCGCGTCGCCCGGAGTCACCTAGTGCAG", "binding signal": "11500 fluorescence intensity (a.u.)"},
      {"sequence": "AATTATAAAATCCAGAAAATAAACTAAGAACTGAAAACTACGGAGTCACCTAGTGCAG", "binding signal": "5060 fluorescence intensity (a.u.)"},
      {"sequence": "AAATGTCTCCCAAAACCTCAAAATTGAGTTCCATTATGAACGGAGTCACCTAGTGCAG", "binding signal": "61600 fluorescence intensity (a.u.)"},
      {"sequence": "GTTAATTAATACTCTCCGTTTCATATTATAAGGCGTTTGACGGAGTCACCTAGTGCAG", "binding signal": "26400 fluorescence intensity (a.u.)"},
      {"sequence": "CCCCTTCATGCCAGCACGCTCCCCACATCCACCCACCACCCGGAGTCACCTAGTGCAG", "binding signal": "3320 fluorescence intensity (a.u.)"},
      {"sequence": "GGCGCTGATGTCATGCTGACGTCAGTGCCTGATTTTGCTCCGGAGTCACCTAGTGCAG", "binding signal": "56100 fluorescence intensity (a.u.)"},
      {"sequence": "TCAAATCAAATTGCCACGTAAGCGCCACGTCACTGCCACACGGAGTCACCTAGTGCAG", "binding signal": "35200 fluorescence intensity (a.u.)"},
      {"sequence": "AGTATGCTTTTCTTAACGATGACGTCAGCATACACCTCGGCGGAGTCACCTAGTGCAG", "binding signal": "45200 fluorescence intensity (a.u.)"},
      {"sequence": "CGATATACGTACACATGTGACATGACGTAATTTTACATCCCGGAGTCACCTAGTGCAG", "binding signal": "4320 fluorescence intensity (a.u.)"},
      {"sequence": "AGAATTCCGTGATACGCGCATACGCGTCGACAAGAGAAATCGGAGTCACCTAGTGCAG", "binding signal": "3280 fluorescence intensity (a.u.)"},
      {"sequence": "ACCTGTGAATGTCTCTAGTGTGACGACTCTACTTCAGTTTCGGAGTCACCTAGTGCAG", "binding signal": "4050 fluorescence intensity (a.u.)"},
      {"sequence": "ATTTGATAAATGGGATGCCACGTGTACACCACGTCAACAGCGGAGTCACCTAGTGCAG", "binding signal": "31000 fluorescence intensity (a.u.)"},
      {"sequence": "GCAATCTTTGCCTTGGTCCTCTTGAAGTCTTTGGCGGTATCGGAGTCACCTAGTGCAG", "binding signal": "27700 fluorescence intensity (a.u.)"},
      {"sequence": "GCGAACACTGAGGTGTTGACGTTGCGCTCCGCCTCGCTGTCGGAGTCACCTAGTGCAG", "binding signal": "3840 fluorescence intensity (a.u.)"},
      {"sequence": "GCCACCGCTGCATCATCCCGCCTGTCTGCCTGCGCGCGCCCGGAGTCACCTAGTGCAG", "binding signal": "3430 fluorescence intensity (a.u.)"},
      {"sequence": "GTGCCATCTAAGCGTCACGTCAAACACCACATACCAGGTCCGGAGTCACCTAGTGCAG", "binding signal": "3140 fluorescence intensity (a.u.)"},
      {"sequence": "CGAAGACTAAGTCAACACCACCACGTAGTCGCCACATCAGCGGAGTCACCTAGTGCAG", "binding signal": "8880 fluorescence intensity (a.u.)"},
      {"sequence": "GCCCAAAGAAAGAAGGAGGTGGACACGTGGGAGATCTGCGCGGAGTCACCTAGTGCAG", "binding signal": "11200 fluorescence intensity (a.u.)"},
      {"sequence": "GTCTTTCCGAGTGGTGGCGGCGGTGGCTGATCTGCTTGTGCGGAGTCACCTAGTGCAG", "binding signal": "3420 fluorescence intensity (a.u.)"},
      {"sequence": "CGCCATGGGAGCACTCCCCATCTTGTCCTCTACCGCCGCGCGGAGTCACCTAGTGCAG", "binding signal": "3250 fluorescence intensity (a.u.)"},
      {"sequence": "CGACCGACATATCTTCATAATTACCAAGTCATCATGCGACCGGAGTCACCTAGTGCAG", "binding signal": "4520 fluorescence intensity (a.u.)"},
      {"sequence": "AACGTCAAGTACTCACGTGGTCCACGAATATTTAAGCCTACGGAGTCACCTAGTGCAG", "binding signal": "4480 fluorescence intensity (a.u.)"},
      {"sequence": "GCTGTCCTGCTCGTCGGCCTCCACGCGCGCTCATCGGCCTCGGAGTCACCTAGTGCAG", "binding signal": "3240 fluorescence intensity (a.u.)"},
      {"sequence": "AAGAGGATCGCAATCGTGAAAACTTCGCAAGTGTTCAGAACGGAGTCACCTAGTGCAG", "binding signal": "59100 fluorescence intensity (a.u.)"},
      {"sequence": "CCCTGCGCTGCCACGCGGCCGGCATCCGCCAAAGCAACAGCGGAGTCACCTAGTGCAG", "binding signal": "4880 fluorescence intensity (a.u.)"},
      {"sequence": "ATTATTAAAATATATAAATATTGAATTTAATAAAATAATTCGGAGTCACCTAGTGCAG", "binding signal": "26400 fluorescence intensity (a.u.)"},
      {"sequence": "TCGATCTGCACATGTGCACGCGCATGTGTCGTCGGCTTAGCGGAGTCACCTAGTGCAG", "binding signal": "3230 fluorescence intensity (a.u.)"},
      {"sequence": "AATCGCGAGATATCCACGTGAGATTGCGCAGCGAGACGCGCGGAGTCACCTAGTGCAG", "binding signal": "5140 fluorescence intensity (a.u.)"},
      {"sequence": "GCGCCGTCGTCGTCGCTGCCGTGGCGCCGCCGCGGCCACCCGGAGTCACCTAGTGCAG", "binding signal": "6800 fluorescence intensity (a.u.)"},
      {"sequence": "TCTCCACTTCAGAGACGGTCCCACCTGTCATCCGCTCATACGGAGTCACCTAGTGCAG", "binding signal": "4680 fluorescence intensity (a.u.)"},
      {"sequence": "AACACCAATCACCACGTACGCCGACCAACCCCATCCACCCCGGAGTCACCTAGTGCAG", "binding signal": "6870 fluorescence intensity (a.u.)"},
      {"sequence": "GGAACTTCTGTTTAGGCATTTGCACCTGAAATATGATCTGCGGAGTCACCTAGTGCAG", "binding signal": "3190 fluorescence intensity (a.u.)"},
      {"sequence": "TTGATGGAGATGGGAGTTGGTGCGGATGTCCTTGTCGCCCCGGAGTCACCTAGTGCAG", "binding signal": "3200 fluorescence intensity (a.u.)"}
    ]}
  ]
}
